Compound activity (PubChem BioAssay)
OTUD3 inh: inhibitors of human OTUD3 deubiquitinase; AID 1645858; inhibition, % at 25 µM; 47,000 tested, 0.7% active; purified OTUD3, Ub-rhodamine fluorescence, 2 h
USP8 inh: blocks human USP8 ubiquitin-rhodamine cleavage; P40818; purified USP8, Ub-rhodamine cleavage fluorescence, 30 min; inhibition, % at 20 µM; 47,000 tested, 4.2% active; AID 1645853
USP28 block: inhibitors of human USP28 deubiquitinase | AID 1645857 | purified USP28, Ub-rhodamine cleavage fluorescence, 30 min | 47,000 tested, 3% active | inhibition, % at 25 µM
USP17 block: blocks human USP17 ubiquitin-rhodamine cleavage | purified USP17, Ub-rhodamine cleavage fluorescence, 3 h | AID 1645855 | 47,000 tested, 6.5% active | A8MUK1 | inhibition, % at 50 µM
USP30 block: blocks human USP30 ubiquitin-rhodamine cleavage. Q70CQ3. purified USP30, Ub-rhodamine cleavage fluorescence. inhibition, % at 25 µM. 47,000 tested, 5.3% active
Starred values were filed as active, the others as inactive; i = inactive; . = no result shown. Only some compounds are listed: those with a hit (about 13% of all), similar ones and a draw of the others. Rule as the data show it: active = inhibition above about 30%; inactive = the rest.

SMILES | OTUD3 inh | USP8 inh | USP28 block | USP17 block | USP30 block
CS(=O)(=O)N1CCc2ccc(C(=O)Nc3ccc(F)cc3)cc21 | -7 | 3 | -8 | 33* | -27
Cn1nc(C2CCN(C(=O)COc3ccccc3)CC2)c2nccnc21 | 3 | 22 | 9 | 3 | 13
Cc1cccc(NC(=O)c2c(-c3c(F)cccc3Cl)noc2C)n1 | 1 | 0 | . | -1 | .
COc1ccc(C(=O)NCCS(=O)(=O)N2CCN(c3ncccn3)CC2)cc1OC | -2 | 2 | -3 | . | 0
Cc1cc(C)nc(NC(=O)c2csnn2)c1 | -2 | -3 | -3 | -2 | 0
O=C(/C=C/c1ccc(Cl)cc1)Nc1cccc(-c2nc3ncccc3o2)c1 | -2 | 7 | -8 | 3 | -15
Cc1cc(C)cc(NC(=O)NCC(O)COc2ccc([N+](=O)[O-])cc2)c1 (configuration not stated) | 2 | -104 | 27 | 32* | 17
COc1ccccc1NC(=O)c1cc(-c2ccccn2)nc2ccccc12 | 10 | 9 | 3 | 59* | 28
COC(=O)C(NC(=O)CCc1nnc2ccc(N3CCN(c4cccc(OC)c4)CC3)nn12)C(C)C (configuration not stated) | 4 | 34* | 3 | 7 | 9
COc1ccc(NC(C)=O)cc1S(=O)(=O)N(CC(=O)Nc1ccc(C)cc1)CC(=O)Nc1ccc(C)cc1 | -5 | 1 | -8 | 34* | 19
O=C(Nc1nc2ccccc2s1)C1CC(=O)N(c2ccccc2)C1 (configuration not stated) | -4 | -6 | 0 | -13 | -17
C=C1CCC2C(C)(CCC=C(C)C)C(OC(C)=O)CCC2(C)C1Cc1c(O)c(C)c(C)oc1=O (configuration not stated) | 12 | 15 | 20 | 21 | 19
CC(C)(C)c1cc(C(=O)NCc2cccnc2)nc2ccnn12 | -11 | -24 | -10 | -24 | -50
O=C(Cn1nc(-c2ccc3c(c2)OCCO3)ccc1=O)Nc1ccc(Oc2ccccc2)cc1 | 0 | 3 | 12 | 31* | 20
COc1ccccc1CNC(=O)c1ccccc1OCc1ccc(F)cc1 | 27 | 23 | 29 | 27 | 38*
CC(=O)N1CCN(c2oc(-c3ccc(COc4ccc(C)cc4)o3)nc2C#N)CC1 | 9 | 11 | 7 | 8 | 7
Cc1cc(C)n(C(C)CC(=O)N2CCN(c3ccc(Cl)cc3)CC2)n1 (configuration not stated) | -9 | -12 | -10 | -12 | -3
COc1ccc(OC)c(NC(=O)CNC(=O)c2cc3c(OC)cccc3[nH]2)c1 | 23 | 30* | 22 | 64* | 26
Cc1ccc(S(=O)(=O)N2CC=C(C(=O)Nc3ccc(Br)c(C)c3)CC2)cc1 | -11 | -11 | 0 | -11 | -42
COc1cc(-c2cc(NC(C)=O)c3ncc(-c4cnn(C)c4)n3c2)ccc1O | 7 | 3 | 7 | 6 | 12
COc1ccccc1-c1cc(NC(C)=O)c2ncc(-c3ccc(S(C)(=O)=O)cc3)n2c1 | -16 | 69* | -7 | 39* | -42
O=C(NCc1ccc(F)cc1)c1ccc(-c2cccs2)cc1 | 0 | 4 | . | 59* | .
CN1CC2CN(Cc3ccccc3)CCN2Cc2ccccc21 (configuration not stated) | -88 | -40 | -122 | -120 | -470
COc1ccc(CNC(=O)c2ccc(N3CCOCC3)c([N+](=O)[O-])c2)cc1 | 16 | -77 | 8 | -5 | 16
CN(C)c1cc(-n2cnc(C(=O)NCc3cccc(Cl)c3)c2)ncn1 | 9 | 2 | 9 | 42* | 26
SMILES | OTUD3 inh | USP8 inh | USP28 block | USP17 block | USP30 block
Cc1c(OCC(=O)Nc2nc3ccccc3[nH]2)ccc2c3c(c(=O)oc12)CCC3 | 0 | 8 | 8 | 37* | 52*
O=C(Nc1ccc2c(c1)N(C(=O)C1CCCC1)CC2)c1c(F)cccc1F | 7 | 18 | 93* | 32* | 24
Cc1cc(C)cc(NC(=O)Cc2nc(-c3ccccn3)n[nH]2)c1 | -4 | -294 | -10 | -52 | -1
COc1ccc(C2c3c(-c4ccccc4O)n[nH]c3C(=O)N2Cc2ccco2)cc1OC (configuration not stated) | -10 | 7 | -8 | -5 | -2
CCc1ccc(NC(=O)CCc2nc3cccnc3n2Cc2ccccc2)cc1 | 46* | 35* | 57* | 71* | 79*
O=c1c(Cc2ccccc2)coc2ccccc12 | 12 | 11 | 50* | 12 | 24
Cc1cc(C)nc(NC(=O)c2ccn(COc3ccc(F)cc3)n2)c1 | 13 | 6 | 4 | 4 | 32*
O=c1c2cnc(N3CCN(c4ccccc4)CC3)nc2ccn1Cc1ccc2c(c1)OCO2 | -4 | 0 | 0 | -3 | 5
